Source: PubChem BioAssay (National Center for Advancing Translational Sciences (NCATS))
The full list was thinned out, with hits kept by preference.
AMA1-RON2 inh = qHTS for Inhibitors of AMA1-RON; Towards Development of Antimalarial Drug Lead: Primary Screen. Plasmodium falciparum AMA1 (3D7) - RON2 peptide interaction. AlphaScreen AMA1-biotinylated RON2 peptide binding. Potency, µM (doses to about 58.2 µM), inactives show at the top dose activity change, negative = inhibition, usual class: inhibitors. 0.2% of 360,000 active; active = well fitted inhibition curve with a large enough effect; inconclusive = small, poorly fitted or top-dose-only effect; inactive = no such curve, though single readings can be large or run the other way;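 also: potency is read from the fitted curve at half-maximal effect; 0% = vehicle wells and -100% = peptide control; nearly all actives have a fitted effect of over 45% in size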
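AMA1 (3D7) with his tag at 25 nM final met compounds first, then biotinylated RON2 peptide at 25 nM; detection used donor plus acceptor beads, 10 µg/mL apiece, read by AlphaScreen after 30 min at room temperature.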
Shiga toxin inh = A qHTS for Small Molecule Inhibitors of Shiga Toxin | Vero cells, Shiga toxin protein synthesis inhibition reporter | AID 2315, 2010 | 9.2% of 290,000 active | inhibition, % at 38.7 µM; in the data active = inhibition mostly above about 28%, no sharp cut-off; inactive = mostly below about 43%; also: 0% is about no effect
MARV entry inh = qHTS for inhibitors of binding or entry into cells for Marburg Virus; Marburg virus pseudotyped entry inhibition, cell reporter; Potency, µM (top dose mostly 37.8 µM), without a hit: at the top dose activity change, negative = inhibition, hits mostly inhibitors; 1.8% of 300,000 active; calls by dose curve; tested in HEK293 cells; also: potency is read from the fitted curve at half-maximal effect; % is scaled to controls: 0 for no effect and ±100 for the full control effect
Lassa entry inh = qHTS for Inhibitors of binding or entry into cells for Lassa Virus; Lassa virus pseudotype entry inhibition, cell reporter; Potency, µM (doses to about 37.9 µM), for the others: at the highest dose activity change, negative = inhibition, hits mostly inhibitors; 1.2% of 300,000 active; calls by dose curve; tested in HEK293 cells; also: potency is read from the fitted curve at half-maximal effect; % is scaled to controls: 0 for no effect and ±100 for the full control effect; nearly all actives have a fitted effect of over 50% in size
Cycloheximide cs = Cycloheximide Counterscreen for Small Molecule Inhibitors of Shiga Toxin; AID 2314, 2010; cell reporter, cycloheximide protein synthesis inhibition counterscreen; 12% of 300,000 active; max response, %; in the data active = max response mostly above about 13%, no sharp cut-off; inactive = mostly below about 14%; also: read at 38.3 µM for the half of the compounds with a filed dose; 0% is about no effect
An asterisk follows results filed as active; [ ] = dose if it differs, or a comment.

Cc1ccc(NNC(=O)c2ccno2)c(C)c1 was read as AMA1-RON2 inh -7.8%, Shiga toxin inh 20.1, MARV entry inh 8.91µM*, Lassa entry inh inconclusive and Cycloheximide cs -1.9.
C/C(CC(=O)Nc1ccc(N(C)C)cc1)=N\NC(=O)c1ccccn1 was read as AMA1-RON2 inh -22.0%, Shiga toxin inh 98.2*, MARV entry inh inconclusive, Lassa entry inh -3.8% and Cycloheximide cs 33.1*.
C=CCOC(=O)C1=C(C)OC(N)=C(C#N)[C@@]12C(=O)N(CN1CCOCC1)c1ccccc12 was read as MARV entry inh 16.5%[46.1 µM].
For Cc1cccc2cc(CN(Cc3ccccc3)C(=S)NCCCN(C)C)c(=O)[nH]c12 the results were AMA1-RON2 inh -6.2%, Shiga toxin inh -5.9, MARV entry inh 3.98µM*, Lassa entry inh -26.8%[46.1 µM] and Cycloheximide cs -2.6.
O=C(COc1cccnc1[N+](=O)[O-])NCCc1ccccc1 was read as AMA1-RON2 inh -1.7%, Shiga toxin inh 16.3, MARV entry inh inconclusive, Lassa entry inh 5.2% and Cycloheximide cs 14.1*.
`Cn1nnnc1SCC(=O)N1CCc2ccccc21` gave AMA1-RON2 inh 6.3%, Shiga toxin inh -10.2, MARV entry inh inconclusive, Lassa entry inh 26.4%[46.1 µM] and Cycloheximide cs -0.3.
For Cc1cc(C(=O)COC(=O)c2ccncc2)c(C)n1Cc1ccco1 the results were AMA1-RON2 inh -3.8%, Shiga toxin inh 115.9*, MARV entry inh -33.3%[46.1 µM], Lassa entry inh inconclusive and Cycloheximide cs 44.1*.
For O=C1c2ccccc2NC(c2cccc(Cl)c2)N1N=C1CCCCCC1 (stereo not given) the results were AMA1-RON2 inh -1.4%, Shiga toxin inh 52.1, MARV entry inh 9.1%, Lassa entry inh 11.2% and Cycloheximide cs 37.2*.
`CSc1nc2sc3c(c2c(=O)n1Cc1ccccc1)CCC(C(C)(C)C)C3` (stereo not given) gave Lassa entry inh -18.2%[46.1 µM].
CC(=O)Oc1ccccc1Cn1c(C)c(C(=O)NCc2cccc([N+](=O)[O-])c2)sc1=O was read as AMA1-RON2 inh 0.7%.
Screening CC(C)Oc1ccc(CN2CCC(n3nccc3NC(=O)CCc3ccccc3)CC2)cc1 returned AMA1-RON2 inh -7.0%, Shiga toxin inh -6.6, MARV entry inh -13.0%, Lassa entry inh -12.6% and Cycloheximide cs 6.4.
`CC(C)c1onc(C(=O)NCCc2ccccc2)c1[N+](=O)[O-]` gave AMA1-RON2 inh 15.2%, Shiga toxin inh 81.7*, MARV entry inh inconclusive, Lassa entry inh 17.8%[46.1 µM] and Cycloheximide cs 52.9*.
CCOC(=O)C1CCCN(CCC(=O)Nc2cccc(C)c2)C1 (stereo not given) was read as AMA1-RON2 inh 2.0%, Shiga toxin inh 82.0*, MARV entry inh 5.1%, Lassa entry inh -7.0% and Cycloheximide cs 48.5*.
O=C(COc1ccccc1-c1ccccc1)N/N=C/c1cccnc1 was read as AMA1-RON2 inh -0.2%, Shiga toxin inh -16.3 and Cycloheximide cs -5.7.
Cc1ccc(S(=O)(=O)N(Cc2ccccc2F)C(=O)N2CCN(C)CC2)cc1 was read as AMA1-RON2 inh 8.6%, MARV entry inh -6.7% and Lassa entry inh 21.9%.
CCCCCCCNC(=O)C1(CC2CC(c3cccc(Br)c3)=NO2)CCNCC1 (stereo not given) was read as AMA1-RON2 inh -9.0%, Shiga toxin inh 32.6* and Cycloheximide cs 8.2*.
`Fc1ccc(N2CCN(C(c3cccs3)c3nnnn3CCc3ccccc3)CC2)cc1` (stereo not given) gave AMA1-RON2 inh 0.0%, Shiga toxin inh 9.1, MARV entry inh 12.6µM*, Lassa entry inh 11.2µM* and Cycloheximide cs -2.0.
`COc1ccc(CC(=O)Nc2cc(S(C)(=O)=O)ccc2Cl)cc1S(=O)(=O)N1CCOCC1` gave AMA1-RON2 inh 2.4%[11.6 µM], MARV entry inh 24.4% and Lassa entry inh 2.1%.
Cc1cccc(-c2nnc(SCC(=O)N3CCCC3)o2)c1 was read as AMA1-RON2 inh 4.1%, Shiga toxin inh 92.5*, MARV entry inh 7.0%[46.1 µM], Lassa entry inh 26.1%[46.1 µM] and Cycloheximide cs 19.1*.
For O=C(CCN1C(=O)/C(=C\C=C\c2ccccc2)SC1=S)Nc1ccc(C(=O)O)cc1 the results were AMA1-RON2 inh -17.6%, Shiga toxin inh 29.0 and Cycloheximide cs 14.9*.
COC(=O)Cc1c(C)c2ccc3c(c2oc1=O)CN(Cc1ccccc1OC)CO3 was read as MARV entry inh inconclusive and Lassa entry inh -4.3%[46.1 µM].
For C=CCC12C=C(OC)C(=O)C(C1=O)C(c1ccc(OC)cc1)C2C (stereo not given) the results were MARV entry inh 0.3%[14.2 µM] and Lassa entry inh inconclusive.
Screening O=Cc1cn(Cc2ccccc2F)c2ccccc12 returned AMA1-RON2 inh -2.5%, Shiga toxin inh 1.5, MARV entry inh inconclusive, Lassa entry inh inconclusive and Cycloheximide cs 1.8.
For O=C(/C=C/c1ccccc1)NC(=S)Nc1ccccc1O the results were AMA1-RON2 inh 45.0%, Shiga toxin inh 81.2*, MARV entry inh inconclusive, Lassa entry inh inconclusive and Cycloheximide cs 33.0*.
Screening CCn1c2c(c(=O)n3ncc(C(=O)N4CCN(c5ccc(C(C)=O)cc5)CC4)c13)CN(Cc1ccc(OC)cc1)CC2 returned Lassa entry inh 10µM*.
For O=C(CN1C(=O)NC2(CCCC2)C1=O)OCc1cc(=O)n2cc(Br)ccc2n1 the results were AMA1-RON2 inh -20.7%, Shiga toxin inh 67.0* and Cycloheximide cs 47.6*.
`COc1ccc2c(C)cc(N3CCN(c4ccc(F)cc4)CC3)nc2c1` gave AMA1-RON2 inh -9.8%, Shiga toxin inh -5.4, MARV entry inh inconclusive, Lassa entry inh 0.8% and Cycloheximide cs -3.0.
CC(=O)Nc1ccc(SCc2ncc(-c3ccccc3)o2)cc1 was read as AMA1-RON2 inh 2.0%, Shiga toxin inh 89.6*, MARV entry inh inconclusive, Lassa entry inh -26.0%[46.1 µM] and Cycloheximide cs 43.9*.
Cc1cc(-c2nnc(SCC(=O)N3C(C)CCCC3C)o2)no1 (stereo not given) was read as AMA1-RON2 inh -0.7%, Shiga toxin inh 23.1, MARV entry inh 3.3%, Lassa entry inh 11.2% and Cycloheximide cs -1.6.
For O=C(CSc1ccccc1)N1CCc2ccccc21 the results were AMA1-RON2 inh 14.0%, Shiga toxin inh 93.1*, MARV entry inh 5.0%[46.1 µM], Lassa entry inh -0.5% and Cycloheximide cs 31.3*.
Brc1ccc(CN2CCc3nc(Nc4ccccc4)ncc3C2)s1 was read as Lassa entry inh 16.6%[46.1 µM].
Screening Cc1c(O)ccc2c(O)c(NC(=O)c3ccc4c(c3)CCC(C)(C)O4)c(=O)oc12 returned AMA1-RON2 inh -2.6%, Shiga toxin inh -5.7 and Cycloheximide cs 1.0.
Screening Nc1nnc2cc(Cl)ccc2n1 returned AMA1-RON2 inh 33.2%, MARV entry inh inconclusive and Lassa entry inh -22.0%[46.1 µM].
Screening COc1ccccc1NC(=O)c1ccc(COc2ccc3c(c2)CCC3)cc1 returned AMA1-RON2 inh 6.8%, Shiga toxin inh 0.0, MARV entry inh 4.0%, Lassa entry inh -1.1% and Cycloheximide cs 9.4.
For CCOc1cc(C(=S)N2CCCC2)ccc1OCc1ccccc1 the results were AMA1-RON2 inh inconclusive, Shiga toxin inh -8.0, MARV entry inh -5.0%, Lassa entry inh inconclusive and Cycloheximide cs 5.0.
